SARS 3CLpro inh: SARS-CoV 3CLpro protease inhibitors, primary screen, biochemical, quenched FRET. 290,000 tested, 0.14% active. Replicase polyprotein 1ab (Severe acute respiratory syndrome coronavirus), P0C6X7. recombinant SARS-CoV 3CLpro, quenched FRET peptide cleavage. AID 1706, 2009. inhibition, % at 6 µM; in the data active = inhibition above about 12%
GDH-TPI inh: GDH-TPI coupling enzyme inhibitors, primary screen, artefact control for M. tuberculosis FBA inhibitor project, biochemical, absorbance, full deck | GDH-TPI coupled enzyme counterscreen, NADH absorbance | inhibition, % at 4.8 µM | 360,000 tested, 1.2% active | AID 588335, 2011;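 also: 0% = DMSO wells and 100% = wells lacking the enzyme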
CCHF vOTU inh-1: CCHFV vOTU protease inhibitors, primary screen, biochemical, Pep-AMC substrate, fluorescence | AID 651958, 2012 | inhibition, % at 11.5 µM | 370,000 tested, 0.55% active; also: 0% = vehicle wells with enzyme and 100% = no enzyme wells
RecA intein inh: Mtb RecA intein splicing inhibitors, primary screen, biochemical, fluorescence, HTS. Protein RecA (Mycobacterium tuberculosis (strain ATCC 25618 / H37Rv)), P9WHJ3. cell-free RecA intein splicing. 290,000 tested, 0.75% active. AID 2221, 2009. inhibition, % (no concentration beside the values); in the data active = inhibition above about 30%;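 also: 0% = vehicle wells and 100% = reference inhibitor control wells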
Mtb FBA inh: Mtb FBA enzyme inhibitors, primary screen, biochemical, fluorescence, strain H37Rv. inhibition, % at 1 µM. purified M. tuberculosis FBA, fluorescence read-out. 360,000 tested, 2.3% active. Fructose-bisphosphate aldolase (Mycobacterium tuberculosis (strain ATCC 25618 / H37Rv)), …. AID 588726, 2011; in the data active = inhibition above about 27%;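 also: 0% = vehicle and 100% = reference inhibitor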
Target sequence (P9WQA3 whole entry, looked up): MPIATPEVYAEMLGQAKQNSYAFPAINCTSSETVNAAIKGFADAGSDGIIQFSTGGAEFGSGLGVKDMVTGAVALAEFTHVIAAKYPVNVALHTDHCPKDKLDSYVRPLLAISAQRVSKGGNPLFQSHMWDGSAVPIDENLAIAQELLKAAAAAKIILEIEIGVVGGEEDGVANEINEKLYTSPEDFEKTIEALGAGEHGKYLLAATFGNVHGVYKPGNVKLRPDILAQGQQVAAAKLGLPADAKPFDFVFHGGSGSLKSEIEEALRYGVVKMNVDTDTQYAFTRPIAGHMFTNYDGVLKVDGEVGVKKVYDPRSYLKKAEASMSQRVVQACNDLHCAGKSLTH
DUSP3 inh: VHR1 phosphatase inhibitors, primary screen, biochemical, absorbance, uHTS; Dual specificity protein phosphatase 3 (Homo sapiens), P51452; recombinant VHR phosphatase, pNPP absorbance; inhibition, % at 13.3 µM; 290,000 tested, 0.52% active; in the data active = inhibition above about 50%
Target sequence (P51452 whole entry, looked up): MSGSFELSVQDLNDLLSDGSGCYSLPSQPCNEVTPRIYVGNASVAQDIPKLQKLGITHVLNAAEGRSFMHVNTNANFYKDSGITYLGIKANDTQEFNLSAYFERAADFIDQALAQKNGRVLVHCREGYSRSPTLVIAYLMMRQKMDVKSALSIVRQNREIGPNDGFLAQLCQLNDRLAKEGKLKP
CCHF vOTU inh-2: CCHFV vOTU protease inhibitors, confirmation, biochemical, Pep-AMC substrate, fluorescence; 1,900 tested, 17% active; shares compounds with CCHF vOTU inh-1; inhibition, % at 11.5 µM; Recombinant CCHFV vOTU
The depositor's hits bear a star. An excerpt weighted towards active compounds, which were near 4.7% of everything screened. Rule as the data show it, unless noted: active = inhibition above about 30%; inactive = the rest.

For O=c1[nH]c2cc3ccccc3cc2nc1-c1nnnn1C1CCCC1 the results were CCHF vOTU inh-1 30.2* and CCHF vOTU inh-2 11.2.
`COC(=O)C1=C(C)N(C)C(=NCc2ccc3c(c2)OCO3)NC1c1cccc(Cl)c1` (configuration not stated) gave CCHF vOTU inh-1 2.0.
`COc1ccccc1N1CCN(C(=O)C2CCN(C(=O)c3ccccc3Cl)CC2)CC1` gave SARS 3CLpro inh 0.0, GDH-TPI inh -1.4, CCHF vOTU inh-1 31.2*, RecA intein inh -0.1, Mtb FBA inh 2.9, DUSP3 inh 7.4 and CCHF vOTU inh-2 -6.6.
`NC(=O)CC(NC(=O)Cc1ccc(Br)cc1)c1ccc(NCCN2CCCC2)c([N+](=O)[O-])c1` (configuration not stated) gave SARS 3CLpro inh 1.6, GDH-TPI inh -7.2, CCHF vOTU inh-1 34.5*, RecA intein inh -0.5, Mtb FBA inh -1.6, DUSP3 inh 12.7 and CCHF vOTU inh-2 -14.4.
COC(=O)C1(C(=O)OC)C[C@H](/C=C/c2ccccc2)N(Cc2ccccc2OC)[C@@H]1c1cccs1 was read as CCHF vOTU inh-1 13.5.
CCC(=Nc1ccc(N)cc1)C1=C(O)C(C(=O)OC)C(C)(C)CC1=O (configuration not stated) was read as SARS 3CLpro inh 4.6, GDH-TPI inh 10.2, CCHF vOTU inh-1 105.5*, RecA intein inh -7.2, Mtb FBA inh -4.3, DUSP3 inh 13.9 and CCHF vOTU inh-2 4.8.
Screening Cc1cccn2c(=O)c3cc(S(=O)(=O)c4ccccc4)c(=N)n(CC4CCCO4)c3nc12 (configuration not stated) returned SARS 3CLpro inh -3.0, RecA intein inh -241.6 and DUSP3 inh 13.1.
`COc1cc(CN2CCN(C(C)C)C(CCO)C2)ccc1OCc1ccccc1` (configuration not stated) gave SARS 3CLpro inh -0.9, GDH-TPI inh 7.9, CCHF vOTU inh-1 30.0*, RecA intein inh -3.0, Mtb FBA inh -1.2, DUSP3 inh 16.5 and CCHF vOTU inh-2 -5.4.
Screening C/C(=N\Nc1nc2ccccc2[nH]1)c1ccccn1 returned SARS 3CLpro inh -0.1, GDH-TPI inh 9.2, CCHF vOTU inh-1 -6.7, RecA intein inh 10.1, Mtb FBA inh -4.1 and DUSP3 inh 13.0.
`CN1CCN(CC(=O)N2N=C(c3cccs3)CC2c2ccco2)CC1` (configuration not stated) gave SARS 3CLpro inh -2.2, GDH-TPI inh 5.2, CCHF vOTU inh-1 0.1, RecA intein inh 1.5, Mtb FBA inh 2.3 and DUSP3 inh -1.5.
Screening COc1ccc(CCNC(=O)CSc2nc(=O)n3cc(C)ccc3n2)cc1OC returned GDH-TPI inh 14.2, CCHF vOTU inh-1 -8.5, RecA intein inh -0.3 and Mtb FBA inh -0.8.
`Cc1ccc([C@H]2C(C(=O)O)=CC[C@@H](c3ccc(Cl)cc3)N2S(=O)(=O)c2ccc(C)cc2)cc1` gave GDH-TPI inh 4.2, CCHF vOTU inh-1 33.4*, Mtb FBA inh 7.1 and CCHF vOTU inh-2 -0.4.
For CCN(CC)C(=O)COc1ccc2oc(C)c(C(=O)OC)c2c1 the results were SARS 3CLpro inh 2.5, GDH-TPI inh 5.9, CCHF vOTU inh-1 1.1, Mtb FBA inh 0.8 and DUSP3 inh 21.9.
Screening Cc1cc(C(=O)N/N=C/c2cccc(Cl)c2Cl)no1 returned SARS 3CLpro inh 3.5, GDH-TPI inh 4.9, CCHF vOTU inh-1 13.2, RecA intein inh -6.6, Mtb FBA inh -1.8 and DUSP3 inh 4.5.
For COc1ccc(CN(CCN2CCOCC2)C(=O)c2ccc(F)cc2Cl)cc1OC the results were CCHF vOTU inh-1 0.3.
`CCC(C(=O)NCCc1c[nH]c2cc(OC)ccc12)c1ccccc1` (configuration not stated) gave SARS 3CLpro inh -2.5, GDH-TPI inh 1.3, CCHF vOTU inh-1 0.9, RecA intein inh 0.0, Mtb FBA inh 3.2 and DUSP3 inh -7.6.
CCOC(=O)Nc1sc(NS(=O)(=O)c2ccc(C)cc2)nc1C was read as SARS 3CLpro inh 0.1, GDH-TPI inh 7.8, CCHF vOTU inh-1 29.7*, RecA intein inh 6.2, Mtb FBA inh 2.1, DUSP3 inh 19.6 and CCHF vOTU inh-2 -10.4.
O=C(COC(=O)C1CCN(c2ccc(C(F)(F)F)cn2)CC1)NCc1ccccc1 was read as GDH-TPI inh -5.1, CCHF vOTU inh-1 35.1*, Mtb FBA inh 3.7 and CCHF vOTU inh-2 -1.8.
Screening Cc1cc(C(=O)N/N=C/c2ccc([N+](=O)[O-])s2)c2ccccc2n1 returned SARS 3CLpro inh -1.4, GDH-TPI inh 8.0, CCHF vOTU inh-1 30.5*, RecA intein inh -5.9, Mtb FBA inh -6.0, DUSP3 inh 24.1 and CCHF vOTU inh-2 -6.5.
CCN1CCN(C2=C(NS(=O)(=O)c3ccc(NC(C)=O)cc3)C(=O)c3ccccc3C2=O)CC1 was read as SARS 3CLpro inh -6.8, GDH-TPI inh 8.6, CCHF vOTU inh-1 58.3*, RecA intein inh 2.3, Mtb FBA inh -1.0, DUSP3 inh 19.7 and CCHF vOTU inh-2 22.1.
`O=[N+]([O-])c1ccccc1-c1ccc(C(=S)N2CCCC2)o1` gave SARS 3CLpro inh -24.8, GDH-TPI inh -1.3, CCHF vOTU inh-1 30.1*, RecA intein inh 3.5, Mtb FBA inh 4.1, DUSP3 inh -13.3 and CCHF vOTU inh-2 39.1*.
`O=C1C2=C(c3ccccc31)[N+](=O)[C@@H]1CCCC[C@@H]1N2[O-]` gave SARS 3CLpro inh -5.0, GDH-TPI inh 16.2, CCHF vOTU inh-1 74.2*, Mtb FBA inh 2.5, DUSP3 inh 27.0 and CCHF vOTU inh-2 27.1.
For O=[N+]([O-])c1ccc(Nc2cccc3c2[nH]c2c(-c4ccccc4)nccc23)c([N+](=O)[O-])c1 the results were GDH-TPI inh 12.9, CCHF vOTU inh-1 1.2 and Mtb FBA inh -2.0.
`CCCSc1nc(C)c2cc(C)cc(C)c2n1` gave SARS 3CLpro inh -0.6, GDH-TPI inh -5.9, CCHF vOTU inh-1 9.6, RecA intein inh 0.3, Mtb FBA inh 5.5 and DUSP3 inh -24.8.
CCC(NC(=O)Nc1ccc(O)cc1)(C(F)(F)F)C(F)(F)F was read as SARS 3CLpro inh -0.8, GDH-TPI inh 3.9, CCHF vOTU inh-1 62.6*, Mtb FBA inh -1.1, DUSP3 inh 29.4 and CCHF vOTU inh-2 3.0.
